# In the supplement of paper PMC3545927:
# This is one part of the list. How many sequences the whole screen found active is unknown.
# Target: furin, P09958
# Assay: furin cleavage Z-score vs untreated control; higher = more cleavage, active = 3.5 or more, inactive = 1 or less, 8 variable residues between constant flanks
# Method in brief: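 In 50 mM HEPES pH 7.5 with CaCl2 and NaCl, purified furin was incubated with bead-anchored 8-mer peptide–cDNA fusions at 1:10 enzyme:substrate in 0.01 ml. Incubation times were 7.5, 15 and 30 min. DNA set free by cleavage was adapter-tagged by PCR and sequenced, with read counts taken as abundance. Log counts relative to furin-free reactions, after lowess adjustment and median absolute deviation scaling, form the cleavage Z-score.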
# furin, P09958, sequence (P09958 whole entry): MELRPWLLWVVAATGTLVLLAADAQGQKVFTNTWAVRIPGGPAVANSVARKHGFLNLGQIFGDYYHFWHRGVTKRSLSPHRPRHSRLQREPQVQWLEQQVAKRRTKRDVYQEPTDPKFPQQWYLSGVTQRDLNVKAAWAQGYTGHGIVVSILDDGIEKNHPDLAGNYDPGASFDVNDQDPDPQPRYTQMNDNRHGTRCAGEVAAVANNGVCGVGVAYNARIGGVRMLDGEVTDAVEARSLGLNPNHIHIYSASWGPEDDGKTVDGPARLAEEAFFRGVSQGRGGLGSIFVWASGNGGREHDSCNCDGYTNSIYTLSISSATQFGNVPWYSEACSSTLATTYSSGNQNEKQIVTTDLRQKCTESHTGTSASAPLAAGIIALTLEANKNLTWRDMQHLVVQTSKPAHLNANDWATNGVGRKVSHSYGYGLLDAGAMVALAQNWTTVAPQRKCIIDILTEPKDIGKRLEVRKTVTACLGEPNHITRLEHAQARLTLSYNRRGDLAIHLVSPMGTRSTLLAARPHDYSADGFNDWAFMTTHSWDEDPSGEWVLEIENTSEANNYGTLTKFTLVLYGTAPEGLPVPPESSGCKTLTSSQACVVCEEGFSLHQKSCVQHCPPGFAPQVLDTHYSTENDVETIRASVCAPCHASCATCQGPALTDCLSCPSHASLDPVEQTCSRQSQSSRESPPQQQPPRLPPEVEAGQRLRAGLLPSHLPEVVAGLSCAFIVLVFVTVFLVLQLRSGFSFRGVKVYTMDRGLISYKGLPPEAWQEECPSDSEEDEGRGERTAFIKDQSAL
Sequence,furin cleavage Z-score (7.5 min),furin cleavage Z-score (15 min),furin cleavage Z-score (30 min)
CADRLQVLDSAGNASASA [HC1398],1.26,0.665 (inactive),0.144 (inactive)
CAQFKQKALGAGNASASA [HC1024],0.453 (inactive),-0.904 (inactive),0.989 (inactive)
CANCGYRRCRAGNASASA [HC1507],-0.406 (inactive),-0.477 (inactive),0.265 (inactive)
CAPLNVRGGRAGNASASA [HC592],-0.486 (inactive),0.851 (inactive),0.124 (inactive)
CAPVSARRGRAGNASASA [HC661],3.67 (active),2.35,2.39
CAECVTSTWVAGNASASA [HC2180],0.903 (inactive),2.44,0.32 (inactive)
CASVNRNKKSAGNASASA [FS-875],-0.482 (inactive),-0.223 (inactive),1.34
CAGVARVRKSAGNASASA [FS-169],7.76 (active),6.48 (active),7.18 (active)
CAGVARFYRSAGNASASA [FS-661],6.6 (active),7.47 (active),8.24 (active)
CAGRARCYRSAGNASASA [FS-786],5.83 (active),5.27 (active),4.62 (active)
CARPSRLKKFAGNASASA [FS-290],-0.934 (inactive),-0.739 (inactive),-0.88 (inactive)
CAGKSRLKKSAGNASASA [FS-429],3.94 (active),3.83 (active),4.7 (active)
CAGPARPWKSAGNASASA [FS-127],0.451 (inactive),-1.62 (inactive),-1.1 (inactive)
CAGPADGMVSAGNASASA [HC667],0.24 (inactive),0.132 (inactive),-1.59 (inactive)
CAGVPCHRPSAGNASASA [HC2316],0.883 (inactive),-1.9 (inactive),1.03
CASTQCSAHLAGNASASA [HC2522],1.38,0.361 (inactive),0.641 (inactive)
CASPDAELIEAGNASASA [HC1271],-0.191 (inactive),-1.02 (inactive),-2.02 (inactive)
CASTPCSAHDAGNASASA [HC2571],-1.23 (inactive),-0.24 (inactive),-0.964 (inactive)
CAFNILGGWVAGNASASA [HC1065],-0.849 (inactive),-1.69 (inactive),0.522 (inactive)
CATQTVDFSLAGNASASA [HC890],0.518 (inactive),0.088 (inactive),-1.06 (inactive)
CAIVCCSMSYAGNASASA [HC1984],0.599 (inactive),0.44 (inactive),1.09
CAVVCCSMVYAGNASASA [HC2070],1.39,-0.784 (inactive),-0.578 (inactive)

Sequence,furin cleavage Z-score (7.5 min),furin cleavage Z-score (15 min),furin cleavage Z-score (30 min)
CAVEAQLHVWAGNASASA [HC587],0.261 (inactive),1.76,0.118 (inactive)
CAGMIRVRKSAGNASASA [FS-244],9.53 (active),9.46 (active),8.14 (active)
CAEVPCHRKSAGNASASA [HC2394],0.666 (inactive),1.67,0.974 (inactive)
CAPAEILRKSAGNASASA [HC1296],-1.4 (inactive),-0.0107 (inactive),-2.04 (inactive)
CACPGRPWKSAGNASASA [FS-645],0.174 (inactive),0.632 (inactive),-1.05 (inactive)
CAGPARSHRSAGNASASA [FS-1525],2.6,5.21 (active),5.09 (active)
CAGKPRVRKSAGNASASA [FS-160],11.6 (active),11.6 (active),7.27 (active)
CAQSLRQRKSAGNASASA [FS-915],0.195 (inactive),0.0646 (inactive),0.773 (inactive)
CAMYECSQHLAGNASASA [HC1689],1.1,2.02,0.756 (inactive)
CAEVVYSTWVAGNASASA [HC137],-0.752 (inactive),0.088 (inactive),1.03
CASTPCSRHLAGNASASA [HC2533],1.13,0.843 (inactive),-0.486 (inactive)
CATTPMSGSWAGNASASA [HC48],-1.24 (inactive),-0.966 (inactive),-0.511 (inactive)
CAREIRQAFKAGNASASA [FS-2912],0.791 (inactive),0.404 (inactive),0.281 (inactive)
CAIRARVARAAGNASASA [FS-1348],9.33 (active),9.7 (active),7.2 (active)
CAAACGDIINAGNASASA [HC656],-0.691 (inactive),-0.739 (inactive),-0.629 (inactive)
CAPEIRQARAAGNASASA [FS-1043],3.65 (active),4.35 (active),4.12 (active)
CAPSNRSARAAGNASASA [FS-1245],8.79 (active),11.3 (active),9 (active)
CAPTLWARMIAGNASASA [HC1579],0.463 (inactive),2.4,0.0409 (inactive)
CAYGAGVAGAAGNASASA [HC1088],-0.899 (inactive),-0.739 (inactive),-0.913 (inactive)
CAAMFRVRRNAGNASASA [FS-5],13 (active),11.7 (active),9.8 (active)
CARLKKSQFLAGNASASA [FS-2988],-1.1 (inactive),-0.681 (inactive),-1.54 (inactive)
